Assay [1] in a line: Nuclear factor erythroid 2-related factor 2/antioxidant responsive element (Nrf2/ARE) small molecule agonists: qHTS cell viability counter screen in human keratinocytes (AID 1919968; active = well fitted curve in the direction sought with a large enough effect in the repeat runs; an effect the other way counts as inactive or inconclusive; note: nearly all actives have a fitted effect of over 55% in size; note: potency is the fitted concentration of half-maximal effect). The procedure, abridged: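 Stably transfected HaCaT (KeratinoSens), 1,500/well. Test agents in DMSO were applied for 23 h, 37 C/5% CO2. CellTiter-Fluor was incubated 1 h before the fluorescence read.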

Assay [2] is described as follows: Nuclear factor erythroid 2-related factor 2/antioxidant responsive element (Nrf2/ARE) small molecule agonists: luciferase reporter gene qHTS assay in human keratinocytes (AID 1919969). Note: nearly all actives have a fitted effect of over 35% in size.
Assay [3] deals with Gonadotropin-releasing hormone receptor (Homo sapiens) (UniProt P30968). Briefly: Human gonadotropin-releasing hormone receptor (GnRHR) small molecule agonists, calcium flux assay in GnRHR-HEK293 cells (AID 1920063). Note: nearly all actives have a fitted effect of over 35% in size. Summed up: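 Stable human GnRHR HEK293 line. 18 h plating, then calcium dye for 1 h at 37 C. Agonist-mode compound addition from DMSO stocks; fluorescence monitored 3 min.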

Assay [4] has as its target KiSS-1 receptor (Homo sapiens) (UniProt Q969F8). The assay can be described thus: Human kisspeptin (KISS1R) small molecule agonists, calcium flux assay in KISS1R-HEK293 cells (AID 1920064; active = well fitted curve in the direction sought with a large enough effect in the repeat runs; an effect the other way counts as inactive or inconclusive). The procedure, abridged: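 After overnight (18 h) culture at 37 C/5% CO2, human KISS1R-HEK293 cells received calcium dye for 1 h, then test compound; emission at 540 nm (excitation 480 nm) was tracked for 3 min.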

Assay [5] is described as follows: G protein-coupled receptor (GPCR) small molecule agonists, calcium flux assay: HEK293 wild type cell line counter screen (AID 1920065). Summed up: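 Following 18 h incubation at 37 C/5% CO2, plates got calcium dye for 1 h; compounds, ATP or DMSO were then pinned in and fluorescence followed kinetically (480/540 nm).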
The nature of assay [6]: p53 small molecule agonists, cell-based qHTS assay with human liver microsomes (AID 1963577).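 Note: p53 response element beta-lactamase reporter cells with liver microsomes plus NADPH.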 Summed up: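 Reporter activation was measured by LiveBLAzer fluorescence intensity in p53RE-bla cells, which had been exposed to compounds for 16 h at 37 C alongside 0.5 mg/mL human liver microsomes and 0.5 mg/mL NADPH (final concentrations).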
A short description of assay [7]: p53 small molecule agonists, cell-based qHTS assay with rat liver microsomes (AID 1963578). The procedure, abridged:
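Compound in DMSO added to p53RE-bla cells 5 h post-plating; rat microsomes/NADPH 0.5 mg/mL final; 16 h, 37 C; LiveBLAzer 2 h RT.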

The nature of assay [8]: p53 small molecule agonists, cell-based qHTS assay with human liver microsomes: qHTS cell viability counter screen (AID 1963579). Note: nearly all actives have a fitted effect of over 45% in size. Note: potency is the fitted concentration of half-maximal effect. The procedure, abridged: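 HLM-supplemented (0.5 mg/mL final) and NADPH-supplemented (0.5 mg/mL final) p53RE-bla cultures, 4,000 cells per well, were dosed with compounds in DMSO for 16 h at 37 C; luminescent ATP detection (CellTiter-Glo, 30 min, room temperature) quantified surviving cells.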

The nature of assay [9]: p53 small molecule agonists, cell-based qHTS assay with rat liver microsomes: qHTS cell viability counter screen (AID 1963580). Note: nearly all actives have a fitted effect of over 45% in size. Note: potency is the fitted concentration of half-maximal effect. Summed up: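 Cytotoxicity counter screen: intracellular ATP measured by CellTiter-Glo luminescence in the same wells as the beta-lactamase reporter read, on HCT-116 p53RE-bla cells exposed 16 h at 37 C to compounds with rat liver microsomes and NADPH, each 0.5 mg/mL final.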

The nature of assay [10]: p53 small molecule agonists, cell-based qHTS assay: qHTS cell viability counter screen (AID 1963581). Note: nearly all actives have a fitted effect of over 45% in size. Summed up: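 qHTS counter screen: 16 h compound exposure at 37 C of p53RE-bla HCT-116 cells (4,000 per well, seeded 5 h prior), cell viability by ATP luminescence.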
Assay [11] is described as follows: p53 small molecule agonists, cell-based qHTS assay (AID 1963582; active = well fitted activation curve with a large enough effect in the signal ratio in the repeat runs, not every such curve was filed as active; the % refers to the signal ratio). Summed up: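 Measured: fluorescence from cleaved LiveBLAzer substrate. System: p53RE-bla cells, 16 h compound treatment at 37 C, 2 h substrate step at room temperature.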
Assay [12] concerns the target 5-hydroxytryptamine receptor 2A (Homo sapiens) (UniProt P28223). Briefly: 5-hydroxytryptamine receptor 2A (HTR2A) small molecule antagonists, cell-based qHTS assay (AID 1963586). Note: nearly all actives have a fitted effect of over 45% in size. Note: potency is the fitted concentration of half-maximal effect. Summed up: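 CHO cells stably expressing human HTR2A were plated for 18 h at 37 C, then loaded with calcium dye for 1 h. Compounds were preincubated 5 min at room temperature before DOI (4 nM solution) was added. Kinetic fluorescence was read for 3 min.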

For assay [13], the target named is Muscarinic acetylcholine receptor M1 (Homo sapiens) (UniProt P11229). The assay can be described thus: Cholinergic receptor muscarinic 1 (CHRM1) small molecule antagonists, cell-based qHTS assay (AID 1963588). Note: nearly all actives have a fitted effect of over 40% in size. Note: potency is the fitted concentration of half-maximal effect. Summed up:
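Compounds were tested at 15 concentrations in three independent runs. Dye-loaded CHRM1-CHO cells were exposed 5 min at room temperature before stimulation by acetylcholine added at 50nM. Intracellular calcium was read kinetically on FDSS for 3 min.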

A short description of assay [14]: cAMP Responsive Elements (CRE) small molecule agonists, cell-based qHTS assay (AID 1963590). The procedure, abridged:
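Test agents in DMSO were incubated 3 h at 37 C/5% CO2 with CRE-bla HEK 293T cells seeded 18 h earlier; LiveBLAzer B/G FRET substrate was added and read after 2 h at room temperature.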

Assay [15] can be described thus: cAMP Responsive Elements (CRE) small molecule antagonists, cell-based qHTS assay (AID 1963591; active = well fitted inhibition curve with a large enough effect in the signal ratio in the repeat runs, not every such curve was filed as active; the % refers to the signal ratio). Summed up:
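Reporter line CRE-bla HEK 293T in dialyzed-FBS DMEM; cells preincubated 18 h, treated 3 h with compound plus NKH477 (0.25 uM final); LiveBLAzer FRET, 2 h RT.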

Assay [16] concerns the target Beta-2 adrenergic receptor (Homo sapiens) (UniProt P07550). The assay can be described thus: Adrenergic beta2 receptor (ADRB2) small molecule agonists, cell-based qHTS assay (AID 1963593).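 Note: CHO cells stably overexpressing human ADRB2.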 Summed up:
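CHO cells stably over-expressing ADRB2 were plated overnight at 37C, then dosed with compounds plus a stimulation mix containing 100uM IBMX and 25uM Ro-20-1724 for 0.5hr at room temperature. cAMP was measured by HTRF competition, 1hr.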

For assay [17], the target named is D(2) dopamine receptor (Homo sapiens) (UniProt P14416). Briefly: Dopamine D2 receptor (DRD2) small molecule agonists, cell-based qHTS assay (AID 1963594). Note: nearly all actives have a fitted effect of over 35% in size. Summed up:
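HEK293 cells stably expressing human DRD2, pre-treated with PDE inhibitor Ro20-1724 (0.1 mM final) and compound 10 min at room temperature, then stimulated with NKH477 (200nM […]) for 30 min. cAMP read by HTRF (665/620 nm).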

Assay [18] has as its target Beta-2 adrenergic receptor (Homo sapiens) (UniProt P07550). The assay can be described thus: Adrenergic beta2 receptor (ADRB2) small molecule antagonists, cell-based qHTS assay (AID 1963592). Note: series mostly up to about 92 µM; nearly all actives have a fitted effect of over 50% in size. The procedure, abridged: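 Assay format: CHO-ADRB2 cells, 18-20hr seeding at 37C/5% CO2, then compound plus 1nM isoproterenol agonist mix for 0.5hr RT. Homogeneous time-resolved fluorescence cAMP detection after 1hr, expressed as 665/615 nm ratio.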

Assay [19] deals with D(2) dopamine receptor (Homo sapiens) (UniProt P14416). The assay can be described thus: Dopamine D2 receptor (DRD2) small molecule antagonists, cell-based qHTS assay (AID 1963595; active = well fitted inhibition curve with a large enough effect in the signal ratio in the repeat runs, with a control signal flat; the % refers to the signal ratio). The procedure, abridged: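 Cells were plated and grown for 24 h at 37 °C. Ro20-1724 (0.1 mM final) went in first, then compound for 10 min. NKH477 (200 nM) with quinpirole (12 nM) followed for 30 min at RT, then HTRF detection reagents for 1 h.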

Assay [20] has as its target 5-hydroxytryptamine receptor 2A (Homo sapiens) (UniProt P28223). The assay can be described thus: 5-hydroxytryptamine receptor 2A (HTR2A) small molecule agonists, cell-based qHTS assay (AID 1963587). Note: nearly all actives have a fitted effect of over 30% in size. Note: potency is the fitted concentration of half-maximal effect. The procedure, abridged:
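CHO cells stably expressing human HTR2A, plated 18 h, loaded with calcium dye 1 h at 37 C. Agonist mode: compounds added and intracellular calcium fluorescence recorded kinetically for 2 min at 1 sec intervals.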

“And” between values parts separate entries of the source, which are not always exact repeats. Equal values may be shown once. Records with an inconclusive call do not appear. More than one record can exist for a structure, and the calls need not agree. The source made the active and inactive calls. Unless noted, calls come from the whole dose curve.

5-hydroxytryptamine receptor 2A (Homo sapiens), sequence (P28223 whole entry, looked up): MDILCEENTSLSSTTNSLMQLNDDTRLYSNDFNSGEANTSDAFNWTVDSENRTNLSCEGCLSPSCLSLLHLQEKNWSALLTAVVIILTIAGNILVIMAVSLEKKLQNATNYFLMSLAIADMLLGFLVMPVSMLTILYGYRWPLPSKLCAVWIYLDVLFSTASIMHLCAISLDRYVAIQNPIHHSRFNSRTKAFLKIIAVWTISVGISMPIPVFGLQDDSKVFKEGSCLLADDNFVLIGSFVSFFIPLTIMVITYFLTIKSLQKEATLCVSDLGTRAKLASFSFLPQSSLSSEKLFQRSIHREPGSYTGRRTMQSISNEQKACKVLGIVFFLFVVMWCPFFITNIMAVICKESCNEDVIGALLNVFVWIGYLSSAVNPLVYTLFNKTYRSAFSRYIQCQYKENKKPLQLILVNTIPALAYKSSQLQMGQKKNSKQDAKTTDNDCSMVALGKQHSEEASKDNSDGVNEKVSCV
KiSS-1 receptor (Homo sapiens), sequence (Q969F8 whole entry, looked up): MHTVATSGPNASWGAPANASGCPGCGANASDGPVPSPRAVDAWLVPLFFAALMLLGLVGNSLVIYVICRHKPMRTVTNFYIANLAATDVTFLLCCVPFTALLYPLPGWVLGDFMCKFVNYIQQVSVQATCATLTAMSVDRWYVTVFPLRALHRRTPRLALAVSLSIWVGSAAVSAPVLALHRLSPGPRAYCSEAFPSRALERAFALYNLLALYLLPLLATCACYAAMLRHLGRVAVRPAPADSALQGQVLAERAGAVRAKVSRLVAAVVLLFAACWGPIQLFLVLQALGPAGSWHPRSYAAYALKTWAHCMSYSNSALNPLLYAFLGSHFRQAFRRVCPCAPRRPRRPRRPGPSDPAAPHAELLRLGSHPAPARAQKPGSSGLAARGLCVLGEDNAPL
Beta-2 adrenergic receptor (Homo sapiens), sequence (P07550 whole entry, looked up): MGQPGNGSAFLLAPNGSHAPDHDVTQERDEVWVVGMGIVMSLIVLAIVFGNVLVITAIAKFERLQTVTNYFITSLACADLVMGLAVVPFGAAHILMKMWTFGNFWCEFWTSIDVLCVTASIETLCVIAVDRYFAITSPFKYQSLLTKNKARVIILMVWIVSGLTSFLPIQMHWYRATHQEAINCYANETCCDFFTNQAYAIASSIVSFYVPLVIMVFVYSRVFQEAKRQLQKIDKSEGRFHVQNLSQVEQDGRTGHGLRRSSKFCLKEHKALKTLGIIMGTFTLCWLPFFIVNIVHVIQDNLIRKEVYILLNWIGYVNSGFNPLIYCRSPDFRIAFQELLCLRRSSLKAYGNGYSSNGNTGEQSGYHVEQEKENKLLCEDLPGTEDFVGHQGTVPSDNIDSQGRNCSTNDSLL
Gonadotropin-releasing hormone receptor (Homo sapiens), sequence (P30968 whole entry, looked up): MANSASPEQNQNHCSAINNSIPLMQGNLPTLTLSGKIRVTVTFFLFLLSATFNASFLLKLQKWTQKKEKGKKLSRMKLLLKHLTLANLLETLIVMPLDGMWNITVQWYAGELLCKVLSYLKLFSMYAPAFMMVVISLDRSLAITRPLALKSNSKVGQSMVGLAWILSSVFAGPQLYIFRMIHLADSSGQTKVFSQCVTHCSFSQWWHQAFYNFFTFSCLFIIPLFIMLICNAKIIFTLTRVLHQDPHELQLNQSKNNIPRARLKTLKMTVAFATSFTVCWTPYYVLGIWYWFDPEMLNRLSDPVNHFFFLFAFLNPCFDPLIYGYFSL
Muscarinic acetylcholine receptor M1 (Homo sapiens), sequence (P11229 whole entry, looked up): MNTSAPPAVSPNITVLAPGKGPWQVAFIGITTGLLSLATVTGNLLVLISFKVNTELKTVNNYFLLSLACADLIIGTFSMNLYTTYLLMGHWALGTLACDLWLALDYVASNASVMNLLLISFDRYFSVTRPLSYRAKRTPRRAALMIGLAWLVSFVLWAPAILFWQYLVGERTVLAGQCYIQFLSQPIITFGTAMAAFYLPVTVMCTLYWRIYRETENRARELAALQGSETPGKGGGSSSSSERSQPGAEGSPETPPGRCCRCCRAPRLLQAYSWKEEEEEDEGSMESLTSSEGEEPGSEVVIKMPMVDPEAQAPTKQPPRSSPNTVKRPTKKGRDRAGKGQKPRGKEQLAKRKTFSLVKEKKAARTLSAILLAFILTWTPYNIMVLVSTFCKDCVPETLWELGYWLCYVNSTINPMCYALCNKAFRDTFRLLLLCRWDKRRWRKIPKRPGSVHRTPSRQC
D(2) dopamine receptor (Homo sapiens), sequence (P14416 whole entry, looked up): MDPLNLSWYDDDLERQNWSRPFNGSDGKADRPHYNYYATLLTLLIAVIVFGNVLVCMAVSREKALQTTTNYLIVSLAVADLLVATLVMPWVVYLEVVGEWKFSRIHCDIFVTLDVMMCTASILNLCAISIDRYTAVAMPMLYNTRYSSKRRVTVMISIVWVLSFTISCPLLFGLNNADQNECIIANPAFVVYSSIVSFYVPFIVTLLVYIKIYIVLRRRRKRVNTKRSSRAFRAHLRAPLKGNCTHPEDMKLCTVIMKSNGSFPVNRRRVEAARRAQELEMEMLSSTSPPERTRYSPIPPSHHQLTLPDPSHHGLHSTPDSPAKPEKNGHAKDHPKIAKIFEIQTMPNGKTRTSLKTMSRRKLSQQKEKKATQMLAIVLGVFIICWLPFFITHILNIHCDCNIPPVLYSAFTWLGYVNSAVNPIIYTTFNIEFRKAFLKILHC

In the case of `O=C(Cl)c1c(Cl)c(Cl)c(C(=O)Cl)c(Cl)c1Cl`, the Potency entry in assay [1], in [2], in assay [3], in assay [4], in [5] and in assay [6] was “inactive” throughout. The Potency entry in assay [7], in [8], in assay [9], in assay [10], in assay [11] and in assay [12] was “inactive” throughout. In addition, the Potency entry in assay [13], in assay [14], in assay [15], in assay [16] and in [17] was “inactive” in each case.

`NC(=S)NNC(N)=S`: the Potency result in assay [1], in assay [2], in assay [3], in assay [4], in assay [5] and in [6] was “inactive” in each case. Moreover, the Potency entry in assay [7], in assay [8], in assay [9], in assay [10], in assay [11] and in assay [12] was “inactive” throughout. Besides, the Potency result in assay [13], in [14], in [15], in assay [18], in assay [16] and in assay [17] was “inactive” throughout. In assay [19], the Potency entry was “inactive”.

With `O=CCc1ccccc1`, the Potency entry in assay [1], in [2], in [3], in assay [4], in [5] and in [6] was “inactive” each time. For the same compound, the Potency entry in [7], in assay [8], in assay [9], in [10], in assay [11] and in assay [12] was “inactive” in each case. Further, the Potency result in assay [13], in assay [14], in assay [15], in assay [18], in assay [16] and in [17] was “inactive” in each case. For the same compound, in assay [19], the Potency result is “inactive”.

Turning to `NCCNc1cccc2ccccc12`, the Potency in assay [1] was 54.4 µM (active) and inactive; in assay [12], 2.9 nM (active); in [20] it was 389 nM (active) and 1.2 nM (active) and 19 nM (active). In addition, the Potency result in assay [2], in assay [3], in [4], in [5], in assay [6] and in [7] was “inactive” in each case. In addition, the Potency entry in [8], in assay [9], in assay [10], in assay [11], in assay [15] and in [17] was “inactive” in each case. The Potency result in assay [19] is “inactive”.

For `CCCCCCCCCCCCCC[N+](C)(C)Cc1ccccc1`, the Potency in assay [1] was 24.7 µM (active) and 13.3 µM (active) and 12.6 mM (active); in [8], “inactive and 17.8 mM (active)”; in [9], 46.5 µM (active) and inactive; in assay [12], 1.2 µM (active) and 4.1 µM (active) and inactive; in [13] it was 2.7 µM (active) and 631 µM (active). Also, the Potency entry in assay [2], in [3], in [4], in assay [5], in assay [6] and in assay [7] was “inactive” throughout. Also, the Potency entry in [10], in assay [11], in assay [15], in assay [18], in [16] and in assay [17] was “inactive” throughout.

On to `NCCCCCCN`, for which the Potency entry in [1], in [2], in [3], in [4], in [5] and in assay [6] was “inactive” each time. Also, the Potency entry in assay [7], in assay [8], in [9], in assay [10], in assay [11] and in assay [12] was “inactive” throughout. The Potency result in assay [20], in assay [14], in [15], in assay [18], in [16] and in assay [17] was “inactive” in each case. Besides, in assay [19], the Potency entry was “inactive”.

In the case of `CC1=CC(=O)CC(C)(C)C1`, the Potency in assay [1] was 2.5 µM (active) and inactive; in assay [9] it was 16.7 µM (active) and inactive. In addition, the Potency entry in [2], in assay [3], in assay [4], in assay [5], in assay [6] and in assay [7] was “inactive” throughout. Further, the Potency entry in assay [8], in [10], in [11], in assay [12], in [20] and in [14] was “inactive” throughout. The Potency result in assay [15], in assay [18], in assay [16], in assay [17] and in assay [19] was “inactive” in each case.

On to `N[C@@H](Cc1cc(I)c(Oc2cc(I)c(O)c(I)c2)c(I)c1)C(=O)O`, for which the Potency result in assay [1], in [2], in [3], in [4], in assay [5] and in assay [6] was “inactive” in each case. Further, the Potency entry in assay [7], in assay [8], in assay [9], in assay [10], in assay [11] and in assay [12] was “inactive” each time. Also, the Potency result in [13], in assay [14], in [18], in assay [16], in assay [17] and in [19] was “inactive” in each case.

(Values after PubChem BioAssay (Tox21).)
